Experimental data as given in publication PMC4336329 (PLoS ONE, 2015).
The whole screen tested about 310,000 compounds, of which about 14,000 (4.5%) showed an effect of 50% or more. Effects have a minus sign here. The entries come from a sample that favours strong results as a whole.
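Further: peak tail current of the secondary pulse compared with the same well before compound.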

What follows are compounds tested against human ether-à-go-go-related gene (hERG) potassium channel (human, UniProt Q12809) (assay: primary screen, population patch clamp on CHO cells stably expressing hERG; higher = less effect of the substance).
Chain of human ether-à-go-go-related gene (hERG) potassium channel (Q12809 whole entry, looked up): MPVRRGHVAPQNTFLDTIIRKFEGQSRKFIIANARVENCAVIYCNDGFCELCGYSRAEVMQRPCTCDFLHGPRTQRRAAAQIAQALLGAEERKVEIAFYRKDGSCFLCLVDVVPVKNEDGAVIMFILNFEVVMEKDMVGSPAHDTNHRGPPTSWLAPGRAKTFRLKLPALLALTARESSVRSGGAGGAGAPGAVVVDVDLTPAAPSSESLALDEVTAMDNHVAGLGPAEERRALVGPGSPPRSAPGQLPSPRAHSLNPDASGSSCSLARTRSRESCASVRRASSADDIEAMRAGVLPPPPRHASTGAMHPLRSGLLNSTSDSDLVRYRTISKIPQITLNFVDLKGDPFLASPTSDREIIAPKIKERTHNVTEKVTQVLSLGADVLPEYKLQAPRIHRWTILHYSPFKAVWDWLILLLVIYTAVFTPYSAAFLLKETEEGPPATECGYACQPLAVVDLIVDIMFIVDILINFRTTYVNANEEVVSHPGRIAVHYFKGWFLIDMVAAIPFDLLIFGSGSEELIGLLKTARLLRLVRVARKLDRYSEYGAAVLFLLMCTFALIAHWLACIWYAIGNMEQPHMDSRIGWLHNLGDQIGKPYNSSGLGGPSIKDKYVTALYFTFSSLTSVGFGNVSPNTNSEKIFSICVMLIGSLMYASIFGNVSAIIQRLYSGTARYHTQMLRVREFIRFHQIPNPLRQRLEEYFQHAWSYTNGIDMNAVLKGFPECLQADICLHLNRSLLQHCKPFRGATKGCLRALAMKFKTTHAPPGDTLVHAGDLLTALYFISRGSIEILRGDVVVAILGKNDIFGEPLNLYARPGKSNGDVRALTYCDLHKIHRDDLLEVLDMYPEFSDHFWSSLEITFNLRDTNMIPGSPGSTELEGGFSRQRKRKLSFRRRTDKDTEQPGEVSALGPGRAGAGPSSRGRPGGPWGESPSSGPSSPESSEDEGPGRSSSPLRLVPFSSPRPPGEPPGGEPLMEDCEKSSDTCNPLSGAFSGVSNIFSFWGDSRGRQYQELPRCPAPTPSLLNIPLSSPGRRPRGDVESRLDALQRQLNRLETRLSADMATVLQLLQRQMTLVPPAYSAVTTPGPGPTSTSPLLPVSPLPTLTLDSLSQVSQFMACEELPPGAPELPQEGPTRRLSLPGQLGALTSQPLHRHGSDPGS
Cc1cccc(NC(=O)CCN2C(=O)C3C4C=CC(C4)C3C2=O)c1 (stereo not shown) was tested, and the “hERG current change (%, negative = inhibition) at 10uM” value was 13.6%. COc1ccc2[nH]cc(CCNS(=O)(=O)c3ccc(F)cc3)c2c1 was tested, and the “hERG current change (%, negative = inhibition) at 10uM” value was 4.05%. With Cc1cc(C(=O)NC2CC(C)(C)Cc3c2cnn3-c2ccc(F)cc2)nn1C (stereo not shown) the “hERG current change (%, negative = inhibition) at 10uM” value was -14.8%. With OCC1(Cc2ccccc2)CCN(Cc2cnc(-c3ccc(Cl)cc3)nc2)CC1 the “hERG current change (%, negative = inhibition) at 10uM” value was -47.1%. In the case of COc1ccc(NC(=O)CCCC2=NS(=O)(=O)c3ccccc3N2)cc1, the “hERG current change (%, negative = inhibition) at 10uM” value is reported as 17%. In the case of CCOC(=O)c1sc2nc(C)nc(NCc3ccccc3)c2c1C, the “hERG current change (%, negative = inhibition) at 10uM” value is reported as 9.35%. In the case of COc1ccc(-c2nnnn2C(C)C)cc1S(=O)(=O)Nc1ccccc1, the “hERG current change (%, negative = inhibition) at 10uM” value is reported as -13.9%. For O=C(c1ccc(F)cc1)N1CCN2C(=O)c3ccccc3C12c1ccccc1 (stereo not shown), the “hERG current change (%, negative = inhibition) at 10uM” value was -31.5%. With C#CCNc1c2c(nc3ncnn13)CC(C)CC2 (stereo not shown) the “hERG current change (%, negative = inhibition) at 10uM” value was -10.7%. In the case of Cn1cnc(S(=O)(=O)N2CCN(c3cccc(C(F)(F)F)c3)CC2)c1, the “hERG current change (%, negative = inhibition) at 10uM” value is reported as 7.43%. In the case of Cc1nc2ccccc2c(=O)n1/N=C/c1ccc(O)cc1, the “hERG current change (%, negative = inhibition) at 10uM” value is reported as 10.9%. COc1ccccc1C(=O)Nc1ccc2c(c1)nc(CN1CCCCC1)n2C was tested, and the “hERG current change (%, negative = inhibition) at 10uM” value was -21.8%. For CCCCCn1c(N2CCCC2)nc2c1c(=O)n(C)c(=O)n2C, the “hERG current change (%, negative = inhibition) at 10uM” value was -9.54%. In the case of O=S(=O)(c1ccc(S(=O)(=O)N2CCN(C/C=C/c3ccccc3)CC2)cc1)N1CCCC1, the “hERG current change (%, negative = inhibition) at 10uM” value is reported as 11.6%. COc1cccc(CN2CCN(CC(=O)Nc3ccccc3Cl)CC2)c1 was tested, and the “hERG current change (%, negative = inhibition) at 10uM” value was -72%. In the case of O=C(NC1CCN(C(=S)Nc2ccccc2Cl)CC1)C1CCCCC1, the “hERG current change (%, negative = inhibition) at 10uM” value is reported as 14%. CC1=C(C(=O)Nc2cccc(C(=O)NC3CCCCC3C)c2)SCCO1 (stereo not shown) was tested, and the “hERG current change (%, negative = inhibition) at 10uM” value was -17.8%. For CCc1ccc([C@@H]2C[C@H]3CN(Cc4ccccc4OC)C(=O)[C@]34CCCN24)cc1, the “hERG current change (%, negative = inhibition) at 10uM” value was -70.7%. In the case of Oc1ccc(C[C@@H]2CNCCN2CCc2cccc3ccccc23)cc1, the “hERG current change (%, negative = inhibition) at 10uM” value is reported as -64.5%. With O=C(NCCO)c1ccc2[nH]c3ccccc3c2c1 the “hERG current change (%, negative = inhibition) at 10uM” value was 9.18%. O=C(N/C(=C/c1ccc([N+](=O)[O-])cc1)C(=O)N1CCOCC1)c1ccco1 was tested, and the “hERG current change (%, negative = inhibition) at 10uM” value was -70.1%. For COc1ccc(N2CCC(CNC(=O)Nc3ccc(Cl)cc3)C2)cc1 (stereo not shown), the “hERG current change (%, negative = inhibition) at 10uM” value was 11.5%. In the case of Cc1cc(C)n(CCN(C)C(=O)CCc2nnc(CCC3CCCCC3)o2)n1, the “hERG current change (%, negative = inhibition) at 10uM” value is reported as -4.29%. With COc1cc(C(=O)OCc2cc(=O)c(O)co2)ccc1OC(F)F the “hERG current change (%, negative = inhibition) at 10uM” value was -12.9%. O=C(Nc1ccccc1N1CCN(c2ccccc2)CC1)c1ccccc1 was tested, and the “hERG current change (%, negative = inhibition) at 10uM” value was 8.61%.
